According to PubChem BioAssay:
Values joined by “and” are separate entries in the source; they are usually repeats but may differ in a detail not shown here. Equal entries are not always repeated. Active and inactive are the calls of the source. Rule as the data show it, unless noted: active = inhibition above about 80%; inactive = the rest.

Legend:
[1] = compounds altering circadian rhythm period length – cell-based, LOPAC library, luminescence reporter (AID 2774; call rule not given here;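 also: values are relative to mean of DMSO wells on each plate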); conditions: circadian reporter cells, at 7 µM, actives lie on both sides
[2] = tested on: Hepatitis C virus NS3 helicase; experiment: blockers of NS3h binding to ssDNA – biochemical, fluorescence polarization, LOPAC1280 library, primary screen (AID 687035; in the data active = inhibition above about 37%); conditions: Purified HCV NS3 helicase, Cy5-dT15 ssDNA binding fluorescence polarization; stronger effect = higher value; concentration not given here
[3] = compounds altering Cy5-DNA-NS3h complex signal – biochemical, LOPAC1280, artefact control for HCV NS3 helicase inhibitor project (AID 687037; call rule not given here); conditions: Cy5-DNA-NS3h complex fluorescence interference counterscreen
[4] = viability loss with induced miR-34 in A549 – imaging, A549 dox-inducible miR-34, nuclei and caspase counts, primary screen (AID 1347080;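 active = compounds whose cell count with miR-34 switched on is under 0.7 times the count with it off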); conditions: A549 miR-34 inducible, Hoechst nuclei count, 48 h
[5] = galactose survival enhancers in mitochondrial complex I cybrids – cell-based, galactose medium, ATP luminescence, primary screen (AID 1645843;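 active = z-score of at least 1.8 in each of two replicates, scored against plate mean and spread of sample wells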;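 also: positive z means more ATP and so rescue of galactose-driven cybrid death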); conditions: complex I mutant cybrid cells, 72 h, stronger effect = higher value
[6] = growth inhibition, single agent or in combination, cell-based, chromothripsis tumors, cisplatin or BGB combos (AID 1671449); conditions: LFS_MB_P medulloblastoma cells;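 also: cells exposed for 96 hours; 0% = vehicle DMSO and 100% = killing by high DMSO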
[7] = growth inhibition, single agent and combos, cell-based, chromothripsis tumors, cisplatin or BGB combos (AID 1671450); conditions: HDN33 neuroblastoma cells, stronger effect = higher value;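 also: cells exposed to compound for four days; 0% = vehicle DMSO and 100% = cell killing by high DMSO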
[8] = growth inhibition, single agents and combos, ICB984, cell-based, cisplatin or BGB combos, synergistic combos for chromothripsis tumors (AID 1671451; call rule not given here;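 also: cells exposed for 96 hours before readout; 0% = vehicle DMSO and 100% = killing by high DMSO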); conditions: ICB984 medulloblastoma cells, drug combinations, stronger effect = higher value
[9] = growth inhibition, single agents and combos, LFS_MB_1R, cell-based, cisplatin or BGB combos, synergistic combos for chromothripsis tumors (AID 1671452); conditions: LFS_MB_1R medulloblastoma cells, stronger effect = higher value;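 also: cells exposed for 96 hours before readout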
[10] = growth inhibition, single agents and combos, HTB85, cell-based, BGB or cisplatin IC20 combos, synergistic combos for chromothripsis tumors (AID 1671453); conditions: HTB85 osteosarcoma cells, drug combinations, stronger effect = higher value;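 also: cells exposed for 96 hours before readout; 0% = vehicle DMSO and 100% = high DMSO killing control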
[11] = growth inhibition, single agents and combos, CRL2098, cell-based, BGB or cisplatin IC20 combos, synergistic combos for chromothripsis tumors (AID 1671454); conditions: CRL2098 osteosarcoma cells, drug combinations, stronger effect = higher value;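 also: cells exposed for 96 h before readout; 0% = vehicle DMSO and 100% = killing by high DMSO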
[12] = growth inhibition, single agents and combos, HD-MB03, cell-based, BGB or cisplatin IC20 combos, synergistic combos for chromothripsis tumors (AID 1671455; in the data active = inhibition above about 83%;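 also: 0% = vehicle DMSO and 100% = high DMSO as cytotoxic control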); conditions: HD-MB03 medulloblastoma cells, stronger effect = higher value
[13] = growth inhibition, single agents and combos, UWB1.289, cell-based, BGB or cisplatin combos, synergistic combos for chromothripsis tumors (AID 1671456); conditions: UWB1.289 ovarian carcinoma cells, stronger effect = higher value;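 also: cells exposed to compound for four days; 0% = vehicle DMSO and 100% = killing by high DMSO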
[14] = growth inhibition, single agents and combos, LFS_MB_2R, cell-based, cisplatin combos, synergistic combos for chromothripsis tumors (AID 1671457); conditions: LFS_MB_2R medulloblastoma cells, stronger effect = higher value;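 also: cells exposed to compound for four days before readout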
[15] = growth inhibition, MDA-MB-436, cell-based, BGB or cisplatin combos, synergistic combos for chromothripsis tumors (AID 1671458; call rule not given here;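 also: cells exposed for 96 hours; 0% = vehicle DMSO and 100% = killing by high DMSO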); conditions: MDA-MB-436 breast carcinoma growth inhibition, drug combinations, stronger effect = higher value
[16] = UWB1.289_BRCA1 ovarian cancer growth, cell-based, BGB or cisplatin combinations (AID 1671459); conditions: UWB1.289 BRCA1 ovarian carcinoma, drug combinations, stronger effect = higher value
[17] = drug combination toxicity in non-malignant astrocytes – cell-based, BGB or cisplatin IC20 combos, cytotoxicity control for chromothriptic childhood tumor combination screen (AID 1671460); conditions: Human astrocytes, viability inhibition, drug combinations, at 0.5 µM, stronger effect = higher value;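 also: cells exposed to compounds for 96 hours before viability readout; 0% = vehicle and 100% = killing control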
[18] = BT084 cell growth, single and combined drugs, ICGC_MB145, cisplatin and BGB IC40 combos (AID 1671461); conditions: BT084 medulloblastoma cells, drug combinations, stronger effect = higher value;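 also: cells exposed to drugs for 96 hours; 0% = vehicle DMSO and 100% = high DMSO full killing control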
[19] = RCMB18 cell growth, single agent and combined, cisplatin and BGB IC40 combos (AID 1671462); conditions: RCMB18 medulloblastoma cells, stronger effect = higher value;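 also: cells exposed to compound for four days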
[20] = CRL1545 cell growth, single agent and combined, cisplatin and BGB IC20 combos (AID 1671464); conditions: CRL1545 osteosarcoma cells, stronger effect = higher value;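 also: cells exposed to compound for 96 hours before readout; 0% = vehicle DMSO and 100% = high DMSO killing control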
[21] = stronger effect = lower value, cell number ratio, induced over uninduced
[22] = measured here: relative caspase fold change +Dox/-Dox
[23] = measured here: total cells with miR-34 induction, stronger effect = lower value
[24] = measured here: total cells without miR-34 induction
[25] = measured here: combination with BGB IC40, at 0.05 µM
[26] = measured here: with BGB IC20 combination, at 0.5 µM
[27] = measured here: with cisplatin IC20 combination, at 0.5 µM
[28] = measured here: combination with cisplatin, at 0.5 µM
[29] = measured here: combination with cisplatin, at 5 µM

Question: With Oc1ccc(Cn2cc[nH]c2=S)cc1 as the molecule, how does the period change [1] read?
Answer: Its period change is 0.16 h (inactive).

Question: And the inhibition [2]?
Answer: The inhibition was -4% (inactive).

Question: And the fluorescence ratio (interference) [3]?
Answer: Its fluorescence ratio (interference) is 1 (inactive).

Question: And the fold change [4, 21]?
Answer: The fold change was 0.942 (inactive).

Question: And the fold change [4, 22]?
Answer: Its fold change is 1.11.

Question: And the cell count [4, 23]?
Answer: The cell count was 9950.

Question: And the cell count [4, 24]?
Answer: Its cell count is 10600.

Question: And the z-score [5]?
Answer: Its z-score is 0.15 (inactive).

Question: With N=S(=O)(O)Cc1noc2ccccc12 as the molecule, how does the period change [1] read?
Answer: The period change was 0.1 h (inactive).

Question: What about the inhibition [2] of the same molecule?
Answer: The inhibition was 1% (inactive).

Question: What about the fluorescence ratio (interference) [3] of the same molecule?
Answer: Its fluorescence ratio (interference) is 1 (inactive).

Question: And the fold change [4, 21]?
Answer: Its fold change is 0.955 (inactive).

Question: And the fold change [4, 22]?
Answer: The fold change was 2.62.

Question: What about the cell count [4, 23] of the same molecule?
Answer: Its cell count is 9240.

Question: What about the cell count [4, 24] of the same molecule?
Answer: Its cell count is 9680.

Question: And the z-score [5]?
Answer: Its z-score is 0.5 (inactive).

Question: What does the source list for Nc1ccccc1NC(=O)CCCCCCC(=O)Nc1ccccc1?
Answer: fold change [4, 21]: 1.01 (inactive); fold change [4, 22]: 0.802; cell count [4, 23]: 5630; cell count [4, 24]: 5580; inhibition ([6]; at 0.5 µM, stronger effect = higher value): -12.9% (inactive) and -25.1% (inactive); inhibition ([6]; measured here: combination with BGB IC20, at 0.005 µM): -23.2% and 0.813%; inhibition ([6]; measured here: combination with BGB IC40, at 0.005 µM): 83.8% and -29.2%; inhibition [6, 25]: -12.1% and -1.18%; inhibition ([6]; measured here: combination with cisplatin, at 0.5 µM, stronger effect = higher value): -8.88% and -35.8%; inhibition ([6]; measured here: combination with cisplatin, at 5 µM, stronger effect = higher value): 46.8% and 54.9%; inhibition ([7]; BGB combo, at 5 µM): 20.6% and 28.7%; inhibition ([7]; at 0.5 µM): 5.22% (inactive) and 5.82% (inactive); inhibition ([7]; cisplatin combo, at 5 µM): 39.9% and 36.6%; inhibition [7, 26]: 3.82% and 0.196%; inhibition [7, 27]: 11.3% and -1.37%; inhibition ([7]; single agent, at 5 µM): 23.6% and 28%; inhibition ([8]; BGB IC20 combo, at 0.005 µM): -17.1% and -28%; inhibition ([8]; BGB IC40 combo, at 0.005 µM): -32.5% and -14.2%; inhibition ([8]; BGB IC40 combo, at 0.05 µM): -14.5% and 9.77%; inhibition ([8]; at 0.5 µM): -15.5% (inactive) and -30% (inactive); inhibition ([8]; cisplatin combo, at 0.05 µM): -20.4% and 6.2%; inhibition ([8]; cisplatin combo, at 0.5 µM): -17.3% and -48.3%; inhibition ([8]; cisplatin combo, at 5 µM): -18.3% and -14.7%; inhibition ([8]; measured here: 5 uM single agent, at 5 µM): -14.3% and -5.49%; inhibition ([9]; at 0.5 µM): -20.2% (inactive) and -14.9% (inactive); inhibition [9, 25]: -18.8% and -20.1%; inhibition [9, 28]: -21.4% and -9.37%; inhibition [9, 29]: 34.7% and 36.3%; inhibition ([10]; at 0.5 µM): 1.45% (inactive) and -7.23% (inactive); inhibition ([10]; measured here: with BGB IC20, at 0.5 µM): 2.99% and -6.61%; inhibition ([10]; measured here: with BGB IC20, at 5 µM): 19.2% and 7.94%; inhibition ([10]; measured here: with cisplatin IC20, at 0.5 µM): -1.97% and -10.6%; inhibition ([10]; measured here: with cisplatin IC20, at 5 µM): 29.1% and 24.4%; inhibition ([10]; single agent, at 5 µM): 11.1% and 13.2%; inhibition ([11]; at 0.5 µM): -31.9% (inactive) and -38.7% (inactive); inhibition ([11]; measured here: combination with BGB at IC20, at 0.5 µM): -43.5% and -26.6%; inhibition ([11]; measured here: combination with cisplatin at IC20, at 0.5 µM): -10.1% and -25.3%; inhibition ([12]; at 0.5 µM): -7.05% (inactive) and -2.46% (inactive); inhibition ([12]; measured here: combo with BGB at IC20, at 0.5 µM): -17.3% and -8.59%; inhibition ([12]; measured here: combo with cisplatin at IC20, at 0.5 µM): -8.12% and 7.03%; inhibition ([13]; at 0.5 µM): -2.22% (inactive) and -4.15% (inactive); inhibition ([13]; measured here: inhibition with BGB combination, at 0.05 µM): -17% and -12.6%; inhibition ([13]; measured here: inhibition with cisplatin combination, at 0.05 µM): -16.5% and -4.91%; inhibition ([14]; at 0.5 µM): -23.5% (inactive) and -15.8% (inactive); inhibition [14, 28]: -37.7% and -10.7%; inhibition [14, 29]: 7.67% and 25.4%; inhibition ([15]; at 0.5 µM): -14.6% (inactive) and -1.03% (inactive); inhibition ([15]; measured here: BGB combination, at 0.5 µM): -7.46% and 0.27%; inhibition ([15]; measured here: BGB combination, at 5 µM): 5.07% and 2.02%; inhibition ([15]; measured here: cisplatin combination, at 0.5 µM): -38.4% and 3.8%; inhibition ([15]; measured here: cisplatin combination, at 5 µM): -8.44% and 23.3%; inhibition ([16]; BGB combination, concentration series, at 5 µM): 0.199% and 30.8%; inhibition ([16]; at 0.5 µM): -7.51% (inactive) and -1.85% (inactive); inhibition ([16]; cisplatin combination, concentration series, at 5 µM): 21% and 30.8%; inhibition [17]: 4.47% (inactive) and 4% (inactive); inhibition ([17]; measured here: combo with BGB IC20): 8.04% and 0.536%; inhibition ([17]; measured here: combo with cisplatin IC20): -1.54% and 9.6%; inhibition ([18]; at 0.5 µM): 4.38% (inactive) and 12.8% (inactive); inhibition ([18]; cisplatin combination, at 0.5 µM): -7.78% and 20.7%; inhibition ([18]; cisplatin combination, at 5 µM): -10.7% and 73.5%; inhibition ([18]; measured here: BGB IC40 combination 0.05 uM, at 0.05 µM): 4.05% and -2.15%; inhibition ([18]; single agent, at 5 µM): 24.6% and 32.9%; inhibition ([19]; at 0.5 µM): 7.96% (inactive) and 7.04% (inactive); inhibition ([19]; cisplatin combo, at 5 µM): 43.6% and 67.7%; inhibition ([19]; measured here: BGB IC40 combination, at 0.05 µM): -7.17% and -10.2%; inhibition [19, 28]: 5.88% and 41.6%; inhibition ([19]; single agent, at 5 µM): 30.6% and 7.16%; inhibition ([20]; at 0.5 µM): 12.1% (inactive) and 5.27% (inactive); inhibition [20, 26]: -6.11% and -18%; inhibition [20, 27]: 19.9% and 16.9%; inhibition ([20]; single agent, at 0.05 µM): 13.3% and -6.35%; inhibition ([20]; single agent, at 5 µM): 14.5% and 19.2%
